Laboratory results taken from PubChem BioAssay (Tox21).
“And” between values parts separate entries of the source, which are not always exact repeats. Equal values may be shown once. Results filed as inconclusive are left out. The source made the active and inactive calls. Unless noted, the call rests on the fitted dose curve; in most records, active means well fitted curve in the direction sought with a large enough effect in the repeat runs; inconclusive means weak or mixed curves; inactive means no such curve, though single readings can be large; an effect the other way counts as inactive or inconclusive.

Key:
[1] = qHTS assay to identify small molecule agonists of the hypoxia (HIF-1) signaling pathway - cell viability counter screen (AID 1224844; calls by dose curve; further: nearly all actives have a fitted effect of over 50% in size)
Method in brief: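 Multiplexed with the HRE beta-lactamase assay, this viability read used CellTiter-Glo luminescence (30 min, RT) on HRE-bla ME-180 cells treated 17 hrs with compounds in 0.5% dialyzed FBS medium.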

[2] = qHTS assay to identify small molecule agonists of H2AX (AID 1224845; active means well fitted activation curve with a large enough effect in the signal ratio in the repeat runs, not every such curve was filed as active; the % refers to the signal ratio)
Method in brief: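 Wild-type CHO-K1 cells, plated overnight, exposed 3hr at 37C to 15 concentrations (0.76% DMSO final). Lysed, then HTRF anti-pH2AX (S139) cryptate and anti-H2AX-d2 antibodies, 24 hr room temperature; 665/620 nm emission read.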

[3] = qHTS assay to identify small molecule agonists of the hypoxia (HIF-1) signaling pathway (AID 1224846; active means well fitted activation curve with a large enough effect in the signal ratio in the repeat runs, not every such curve was filed as active; the % refers to the signal ratio)
Method in brief: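 Hypoxia-pathway activation was scored as increased beta-lactamase from an HRE-controlled reporter in ME-180 cells; plated at 2,000 cells per well with 0.5% dialyzed FBS, they were exposed 17 hrs to compounds and then given CCF4-AM.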

[4] = qHTS assay to identify small molecule agonists of H2AX - cell viability counter screen (AID 1224847; calls by dose curve; further: top concentration of the series differs between compounds; nearly all actives have a fitted effect of over 30% in size)
Method in brief: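 Cytotoxicity counter screen in wild-type CHO-K1 cells: a 3 hr compound treatment at 37C across 15 concentrations, followed by CellTiter-Glo luminescence to gauge viable cells.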

[5] = qHTS assay to identify small molecule antagonists of the estrogen related receptor (ERR) signaling pathway from Tox21 library (AID 1224848); further: nearly all actives have a fitted effect of over 50% in size
Method in brief: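 Luminescent reporter read-out (ONE-Glo) from NTP's ERR cell line after 18 h treatment at 37 C with DMSO-dissolved Tox21 compounds; cells pre-plated 6 h beforehand at 2,000 per well.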

[6] = qHTS assay to identify small molecule agonists of the estrogen related receptor (ERR) signaling pathway from Tox21 library (AID 1224849; calls by dose curve; further: nearly all actives have a fitted effect of over 15% in size); conditions: ERR reporter cell line, ONE-Glo luciferase, 18 h
Method in brief: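 Six hours post-seeding at 37 C/5% CO2, ERR cells receive DMSO-solubilised compounds; after 18 h at 37 C, ONE-Glo reagent is applied and luminescence recorded.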

[7] = qHTS RealTime-Glo MT Cell Viability Assay in HepG2 cells - 24 hour (AID 1224867); further: nearly all actives have a fitted effect of over 50% in size
Method in brief: (§1)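 Compound treatment began 5 h after plating HepG2 cells (600/well) with NanoLuc luciferase and prosubstrate. Plates stayed at 37 C for 40 h; luminescence was captured at six time points, 0 h through 40 h.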

[8] = qHTS RealTime-Glo MT Cell Viability Assay in HEK293 cells - 32 hour (AID 1224868); further: top concentration of the series differs between compounds; nearly all actives have a fitted effect of over 50% in size
Method in brief: (§2)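 Quantitative high-throughput screen of the Tox21 10K library in HEK293: cells and RealTime-Glo reagents plated together, compound added at 5 h, luminescence monitored through 40 h at 37 C.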

[9] = A CellTox Green Cytotoxicity Assay to monitor cytotoxicity in HEK293 cells - 0 hour (AID 1224869); further: nearly all actives have a fitted effect of over 50% in size
Method in brief: (§3)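 Seeding of HEK293 cells together with cytotoxicity dye preceded a 5 h incubation at 37 C/5% CO2. Test compounds in DMSO were then added and fluorescence monitored across 40 h.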

[10] = qHTS RealTime-Glo MT Cell Viability Assay in HepG2 cells - 40 hour (AID 1224870); further: nearly all actives have a fitted effect of over 50% in size
Method in brief: (§4)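 HepG2 cells (600/well) mixed with RealTime-Glo MT reagent, settled 5 h at 37 C/5% CO2 before compound addition. Nonlytic NanoLuc luminescence from viable-cell prosubstrate reduction read repeatedly during 40 h treatment at 37 C.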

[11] = A CellTox Green Cytotoxicity Assay to monitor cytotoxicity in HEK293 cells - 40 hour (AID 1224871); further: nearly all actives have a fitted effect of over 45% in size
Method in brief: as §3

[12] = qHTS RealTime-Glo MT Cell Viability Assay in HEK293 cells - 16 hour (AID 1224872)
Method in brief: as §2

[13] = qHTS RealTime-Glo MT Cell Viability Assay in HepG2 cells - 8 hour (AID 1224873); further: nearly all actives have a fitted effect of over 55% in size
Method in brief: as §4

[14] = qHTS RealTime-Glo MT Cell Viability Assay in HEK293 cells - 40 hour (AID 1224874); conditions: RealTime-Glo luminescence; max response: active compounds read low; further: nearly all actives have a fitted effect of over 50% in size
Method in brief: (§5)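 Tox21 screen in HEK293 using RealTime-Glo MT chemistry, with cells and reagent co-dispensed. Luminescence proportional to viable cell number was captured at intervals during 40 h compound exposure at 37 C.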

[15] = A CellTox Green Cytotoxicity Assay to monitor cytotoxicity in HEK293 cells - 24 hour (AID 1224875); further: nearly all actives have a fitted effect of over 45% in size
Method in brief: as §3

[16] = A CellTox Green Cytotoxicity Assay to monitor cytotoxicity in HepG2 cells - 16 hour (AID 1224876); further: nearly all actives have a fitted effect of over 45% in size
Method in brief: (§6)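 Nonlytic assay: viable cells exclude the dye, so fluorescence scales with cell death. HepG2 at 600 cells/well, compounds added after 5 h, signal read across 40 h.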

[17] = qHTS RealTime-Glo MT Cell Viability Assay in HepG2 cells - 32 hour (AID 1224877); further: nearly all actives have a fitted effect of over 55% in size
Method in brief: as §1

[18] = A CellTox Green Cytotoxicity Assay to monitor cytotoxicity in HepG2 cells - 24 hour (AID 1224878); further: nearly all actives have a fitted effect of over 45% in size
Method in brief: as §6

[19] = A CellTox Green Cytotoxicity Assay to monitor cytotoxicity in HepG2 cells - 40 hour (AID 1224879); further: nearly all actives have a fitted effect of over 40% in size
Method in brief: as §6

[20] = qHTS RealTime-Glo MT Cell Viability Assay in HEK293 cells - 0 hour (AID 1224880)
Method in brief: as §5
On the % scale 0 is the no-effect control and ±100 the full control effect.

NC1CCCCC1N (stereo not given)
inactive: Potency [1] | Potency [2] | outcome [3] | Potency [4] | Potency [5] | activity change, positive = activation ([6]; at 92.4 µM (top of the series)) 1.49% and 5.92% | Potency [7] | Potency [8] | Potency [9] | Potency [10] | Potency [11] | Potency [12] | Potency [13] | max response [14] -12.3% and -1.05% | Potency [15] | Potency [16] | Potency [17] | Potency [18] | Potency [19] | Potency [20]

Nc1cccc(C(F)(F)F)c1
inactive: Potency [1] | Potency [2] | outcome [3] | Potency [4] | Potency [5] | activity change, positive = activation ([6]; at 92.4 µM (top of the series)) 2.57% and 2.05% | Potency [7] | Potency [8] | Potency [9] | Potency [10] | Potency [11] | Potency [12] | Potency [13] | max response [14] 3.13% and 0.276% | Potency [15] | Potency [16] | Potency [17] | Potency [18] | Potency [19] | Potency [20]

CC1(C)[C@@H](O[C@H]2O[C@H](C(=O)O)[C@@H](O)[C@H](O)[C@H]2O[C@@H]2O[C@H](C(=O)O)[C@@H](O)[C@H](O)[C@H]2O)CC[C@]2(C)[C@H]3C(=O)C=C4[C@@H]5C[C@@](C)(C(=O)O)CC[C@]5(C)CC[C@@]4(C)[C@]3(C)CC[C@@H]12
inactive: Potency [1] | Potency [2] | outcome [3] | Potency [4] | Potency [5] | activity change, positive = activation ([6]; at 42.5 µM (top of the series)) 2.2% and 1.06% | Potency [7] | Potency [8] | Potency [9] | Potency [10] | Potency [11] | Potency [12] | Potency [13] | max response [14] -4.4% and 0.425% | Potency [15] | Potency [16] | Potency [17] | Potency [18] | Potency [19]

COc1ccccc1[N+](=O)[O-]
inactive: Potency [1] | Potency [2] | outcome [3] | Potency [4] | Potency [5] | activity change, positive = activation ([6]; at 92.4 µM (top of the series)) 2.88% | Potency [7] | Potency [8] | Potency [9] | Potency [10] | Potency [11] | Potency [12] | Potency [13] | max response [14] 3.8% and 3.66% | Potency [15] | Potency [16] | Potency [17] | Potency [18] | Potency [19] | Potency [20]

CC/C(C)=N/O
inactive: Potency [1] | Potency [2] | outcome [3] | Potency [4] | Potency [7] | Potency [8] | Potency [9] | Potency [10] | Potency [11] | Potency [12] | Potency [13] | max response [14] 0.953% and 3.11% | Potency [15] | Potency [16] | Potency [17] | Potency [18] | Potency [19] | Potency [20]

Cc1ccc([N+](=O)[O-])cc1N
inactive: Potency [1] | Potency [2] | outcome [3] | Potency [4] | Potency [7] | Potency [8] | Potency [9] | Potency [10] | Potency [11] | Potency [12] | Potency [13] | max response [14] 10.1% and 0.36% | Potency [15] | Potency [16] | Potency [17] | Potency [18] | Potency [19] | Potency [20]

CCCCCCCC(=O)O
inactive: Potency [1] | Potency [2] | outcome [3] | Potency [4] | Potency [7] | Potency [8] | Potency [9] | Potency [10] | Potency [11] | Potency [12] | Potency [13] | max response [14] 3.06% and 7% | Potency [15] | Potency [16] | Potency [17] | Potency [18] | Potency [19] | Potency [20]

Cc1ccc(C)c(S(=O)(=O)O)c1
inactive: Potency [1] | Potency [2] | outcome [3] | Potency [4] | Potency [7] | Potency [8] | Potency [9] | Potency [10] | Potency [11] | Potency [12] | Potency [13] | max response [14] 6.87% and -2.89% | Potency [15] | Potency [16] | Potency [17] | Potency [18] | Potency [19] | Potency [20]

COc1ccc([C@@H]2CC(=O)c3c(O)cc(O[C@@H]4O[C@H](CO[C@@H]5O[C@@H](C)[C@H](O)[C@@H](O)[C@H]5O)[C@@H](O)[C@H](O)[C@H]4O)cc3O2)cc1OC
inactive: Potency [1] | Potency [2] | outcome [3] | Potency [4] | Potency [7] | Potency [8] | Potency [9] | Potency [10] | Potency [11] | Potency [12] | Potency [13] | max response [14] 14.9% and 7.9% | Potency [15] | Potency [16] | Potency [17] | Potency [18] | Potency [19] | Potency [20]

Cc1ccncc1
inactive: Potency [1] | Potency [2] | outcome [3] | Potency [4] | Potency [7] | Potency [8] | Potency [9] | Potency [10] | Potency [11] | Potency [12] | Potency [13] | max response [14] 1.94% and -1.5% | Potency [15] | Potency [16] | Potency [17] | Potency [18] | Potency [19] | Potency [20]

CC(COCC(C)OC(=O)c1ccccc1)OC(=O)c1ccccc1 (stereo not given)
inactive: Potency [1] | Potency [2] | outcome [3] | Potency [4] | Potency [5] | activity change, positive = activation ([6]; at 92.4 µM (top of the series)) -2.03% and -5.66% | Potency [7] | Potency [9] | Potency [10] | Potency [11] | Potency [13] | Potency [15] | Potency [16] | Potency [17] | Potency [18] | Potency [19] | Potency [20]

CC(=O)OC[C@H]1O[C@@](COC(C)=O)(O[C@H]2O[C@H](COC(C)=O)[C@@H](OC(C)=O)[C@H](OC(C)=O)[C@H]2OC(C)=O)[C@@H](OC(C)=O)[C@@H]1OC(C)=O
inactive: Potency [1] | Potency [2] | outcome [3] | Potency [4] | Potency [7] | Potency [8] | Potency [9] | Potency [10] | Potency [11] | Potency [12] | Potency [13] | max response [14] -0.774% and 5.83% | Potency [15] | Potency [16] | Potency [17] | Potency [18] | Potency [19] | Potency [20]

NC(N)=S
inactive: Potency [1] | Potency [2] | outcome [3] | Potency [4] | Potency [7] | Potency [8] | Potency [9] | Potency [10] | Potency [11] | Potency [12] | Potency [13] | max response [14] 2.78% and 0.322% | Potency [15] | Potency [16] | Potency [17] | Potency [18] | Potency [19] | Potency [20]
